For 3 compounds, outcome results are on record in PubChem BioAssay AID2284330 (EPA ToxCast).

Results filed as inconclusive are left out. Calls of active or inactive are those of the source. Rule for the calls: active = hit-call score of the fitted dose curve at least 0.9, where 1 is the maximum; inconclusive = response in the unintended direction; inactive = score below 0.9.

The test system of this assay is frog Glucocorticoid Receptor (GR), gene 397897. Description: ATG_frGR_EcoTox2: Attagene TRANS-FACTORIAL EcoTox-2 HepG2 Assay for frog Glucocorticoid Receptor (GR). Here is the method:
ATG_EcoTox2 is a cell-based, multiplexed assay created by modifying the existing Attagene TRANS-FACTORIAL system to include a panel of nuclear receptors from some or all the following species: human (Homo sapiens), african clawed frog (Xenopus laevis), rainbow trout (Oncorhynchus mykiss), japanese medaka (Oryzias latipes), and zebrafish (Danio rerio). The ECOTOX2-FACTORIAL format uses HepG2, a human liver cell line, with measurements taken at 24 hours after chemical dosing in a 24-well plate. ATG_frGR_EcoTox2 is one of 29 assay components calculated in the ATG_EcoTox2 assay. It is designed to make measurements of mRNA induction, a form of inducible reporter, as detected with fluorescence intensity signals by Reverse transcription polymerase chain reaction (RT-PCR) and Capillary electrophoresis technology.The assay endpoint ATG_frGR_EcoTox2 was analyzed in the positive analysis fitting direction relative to DMSO as the negative control and baseline of activity. Using a type of inducible reporter, measures of mRNA for gain-of-signal activity can be used to understand the reporter gene at the transcription factor-level as they relate to the gene for glucocorticoid receptor. Furthermore, this assay endpoint can be referred to as a primary readout, because this assay has produced multiple assay endpoints where this one serves a reporter gene function. […]
Human liver HepG2 cells are transiently transfected with multiple reporter transcription units (MRTUs) in 6-well plates using FuGene 6 reagent (Roche; 3 ml FuGene/1 mg DNA). […] A major difference between the CIS and TRANS system is that in CIS activities of endogenous TFs are measured, whereas the TRANS assay evaluates changes in activities of exogenous, chimeric NR-Gal4 proteins. […] The fragments were purified using Qiaquick PCR columns (Qiagen), analyzed on an ABI 3130xL genetic analyzer (Applied Biosystems) with peak positions identified by using a set of X-rhodamine (ROX)-labeled MapMarker1000 molecular weight standards (BioVentures). […]
With `O=S(=O)(O)C(F)(F)C(F)(F)C(F)(F)C(F)(F)C(F)(F)C(F)(F)F`, the outcome was inactive.
In the case of `CCCCOCN(C(=O)CCl)c1c(CC)cccc1CC`, the outcome was inactive.
As for `O=P(Oc1ccccc1)(Oc1ccccc1)Oc1ccccc1`, the outcome was inactive.
